# Laboratory results reported in PubChem BioAssay AID540327 (National Center for Advancing Translational Sciences (NCATS), 2011).
# Several values for one entry are separate records, joined by “and”; a condition that tells them apart may be missing. Equal values may be shown once. The list shows a part of the results. Records with an inconclusive call do not appear. Activity calls are given as the source filed them. The call rests on the fitted dose curve; in most records, active means well fitted inhibition curve with a large enough effect; inconclusive means small, poorly fitted or top-dose-only effect; inactive means flat fitted curve, though single readings scatter.
# Target: Ubiquitin carboxyl-terminal hydrolase 1 (Homo sapiens) (UniProt O94782)
# Sequence (O94782 whole entry, looked up): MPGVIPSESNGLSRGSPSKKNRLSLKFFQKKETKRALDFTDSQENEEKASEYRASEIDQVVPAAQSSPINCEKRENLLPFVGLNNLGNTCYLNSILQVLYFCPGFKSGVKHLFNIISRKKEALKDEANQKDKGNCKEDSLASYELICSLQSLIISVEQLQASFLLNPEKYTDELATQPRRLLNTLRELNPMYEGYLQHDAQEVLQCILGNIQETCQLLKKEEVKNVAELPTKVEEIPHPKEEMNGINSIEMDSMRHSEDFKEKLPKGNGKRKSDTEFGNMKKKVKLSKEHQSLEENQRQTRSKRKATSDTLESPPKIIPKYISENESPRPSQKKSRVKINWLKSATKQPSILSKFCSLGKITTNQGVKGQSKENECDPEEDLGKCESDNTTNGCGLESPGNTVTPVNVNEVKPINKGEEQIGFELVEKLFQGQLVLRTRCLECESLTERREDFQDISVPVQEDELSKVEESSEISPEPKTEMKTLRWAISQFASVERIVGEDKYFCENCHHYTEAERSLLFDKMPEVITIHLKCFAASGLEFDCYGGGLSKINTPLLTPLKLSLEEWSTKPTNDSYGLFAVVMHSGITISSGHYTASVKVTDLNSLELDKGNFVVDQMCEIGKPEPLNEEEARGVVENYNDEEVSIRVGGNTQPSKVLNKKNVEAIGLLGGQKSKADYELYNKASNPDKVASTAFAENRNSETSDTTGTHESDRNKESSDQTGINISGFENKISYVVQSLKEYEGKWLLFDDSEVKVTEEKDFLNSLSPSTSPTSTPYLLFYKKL
# Experiment: Inhibitors of USP1/UAF1: Hit Validation in Primary Assay
# Conditions: Ub-Rhodamine cleavage, fluorescence kinetic read
# From the text: Deubiquitinating enzymes (DUBs) are a class of enzymes that can cleave isopeptide bond formed between the C-terminal carboxylate of ubiquitin and a lysine side-chain amino group on the target protein. Among them, ubiquitin specific proteases (USPs) constitute the largest DUB family. Human USPs are emerging as promising targets for pharmacological intervention because of their connection to a number of human diseases, including prostate, colon and breast cancer (1, 2), pediatric acute lymphoblastic leukemia (3), and familial cylindromatosis (4). The advantage of inhibiting USPs lies in the potential specificity of therapeutic intervention that can lead to better efficacy and reduce nonspecific side effects. […] This miniaturized assay has a fluorescent read-out and is used to screen the NIH Molecular Libraries Small Molecule Repository (MLSMR) in order to identify a small molecule that inhibits USP1. […]
# 3 microliters of reagents (buffer in columns 3 and 4 as negative control and 1nM USP1/UAF1 complex in columns 1, 2, and 5-48) are dispensed into Greiner black solid bottom 1536-well assay plates. […] The plates are immediately centrifuged at 1000 rpm for 15 seconds, and subsequently transferred to a ViewLux high-throughput CCD imager (PerkinElmer) wherein kinetic measurements of fluorescence are acquired using 480 nm excitation/540 nm emission filter set (6 reads every 60 seconds, see Table 1). […]
compound,measurement,value
CC(C)c1ccc2c(c1)c(SC(C)(C)C)c(CC(C)(C)C(=O)O)n2Cc1ccc(Cl)cc1,Potency,66.3 µM (active) and 41.8 µM (active)
